Results published in the supplement of paper PMC11732987, “Enantioselective OTUD7B fragment discovery through chemoproteomics screening and high-throughput optimisation” (Communications Chemistry, 2025).
Values without a mark were called inactive.

compound: ClCC(=O)N1CCCC1=O; experiment: log2 ratio of Biotin-Ahx-Ub-VS probe labelling (fragment/DMSO); higher = less target engagement (more negative = stronger competition), active = hit call of the paper (q ≤ 0.05, log2 ratio ≤ -1); settings: compound concentration: 200 uM; treatment time: 3 h
Method: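 Competitive ABPP in HEK293T cell lysate. Lysates were treated with each chloroacetamide fragment at 200 µM for 3 h, then with Biotin-Ahx-Ub-VS (0.5 µM, 1 h), NeutrAvidin-enriched and analysed by diaPASEF LC-MS/MS. Protein LFQ was median-normalised; average log2 ratio is fragment/DMSO from an unpaired t-test (n=3 treated, n=44 DMSO). Hits: q ≤ 0.05, log2 ratio ≤ -1, unique peptides ≥ 2.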

UniProt Q8TE49, sequence (Q8TE49 whole entry): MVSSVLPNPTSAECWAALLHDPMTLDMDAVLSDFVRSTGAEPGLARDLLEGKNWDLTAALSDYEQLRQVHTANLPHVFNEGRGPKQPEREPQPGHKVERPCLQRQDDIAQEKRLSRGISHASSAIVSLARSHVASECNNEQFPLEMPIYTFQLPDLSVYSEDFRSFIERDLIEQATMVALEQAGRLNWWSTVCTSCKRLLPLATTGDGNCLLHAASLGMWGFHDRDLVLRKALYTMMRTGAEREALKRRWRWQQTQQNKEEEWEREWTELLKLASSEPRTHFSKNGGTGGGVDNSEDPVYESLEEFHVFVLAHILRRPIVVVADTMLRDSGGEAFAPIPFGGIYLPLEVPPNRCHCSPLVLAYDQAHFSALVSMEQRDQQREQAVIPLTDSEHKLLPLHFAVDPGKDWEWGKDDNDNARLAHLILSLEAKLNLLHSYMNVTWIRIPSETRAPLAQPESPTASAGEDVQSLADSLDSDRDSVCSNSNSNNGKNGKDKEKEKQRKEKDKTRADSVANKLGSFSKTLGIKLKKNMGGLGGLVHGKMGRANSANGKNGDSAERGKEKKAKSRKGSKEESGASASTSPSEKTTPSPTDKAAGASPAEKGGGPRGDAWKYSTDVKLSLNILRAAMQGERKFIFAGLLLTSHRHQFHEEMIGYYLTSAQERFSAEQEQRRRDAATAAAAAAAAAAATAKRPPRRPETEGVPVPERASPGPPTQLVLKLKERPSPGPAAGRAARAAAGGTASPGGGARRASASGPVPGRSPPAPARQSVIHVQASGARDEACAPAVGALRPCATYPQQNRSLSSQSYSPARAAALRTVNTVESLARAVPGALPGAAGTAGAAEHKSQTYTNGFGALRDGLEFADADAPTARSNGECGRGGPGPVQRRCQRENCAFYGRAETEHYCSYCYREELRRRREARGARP
UniProt Q92905, sequence (Q92905 whole entry, looked up): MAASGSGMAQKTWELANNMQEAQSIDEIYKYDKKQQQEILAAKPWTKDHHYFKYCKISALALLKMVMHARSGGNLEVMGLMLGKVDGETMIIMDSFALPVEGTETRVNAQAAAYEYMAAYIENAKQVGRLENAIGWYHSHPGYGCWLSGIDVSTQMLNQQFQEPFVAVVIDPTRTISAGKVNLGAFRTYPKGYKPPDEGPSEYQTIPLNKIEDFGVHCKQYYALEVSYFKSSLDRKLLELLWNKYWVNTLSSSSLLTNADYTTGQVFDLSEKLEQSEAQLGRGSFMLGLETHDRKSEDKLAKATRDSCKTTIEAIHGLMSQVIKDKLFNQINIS
UniProt Q6GQQ9, sequence (Q6GQQ9 whole entry): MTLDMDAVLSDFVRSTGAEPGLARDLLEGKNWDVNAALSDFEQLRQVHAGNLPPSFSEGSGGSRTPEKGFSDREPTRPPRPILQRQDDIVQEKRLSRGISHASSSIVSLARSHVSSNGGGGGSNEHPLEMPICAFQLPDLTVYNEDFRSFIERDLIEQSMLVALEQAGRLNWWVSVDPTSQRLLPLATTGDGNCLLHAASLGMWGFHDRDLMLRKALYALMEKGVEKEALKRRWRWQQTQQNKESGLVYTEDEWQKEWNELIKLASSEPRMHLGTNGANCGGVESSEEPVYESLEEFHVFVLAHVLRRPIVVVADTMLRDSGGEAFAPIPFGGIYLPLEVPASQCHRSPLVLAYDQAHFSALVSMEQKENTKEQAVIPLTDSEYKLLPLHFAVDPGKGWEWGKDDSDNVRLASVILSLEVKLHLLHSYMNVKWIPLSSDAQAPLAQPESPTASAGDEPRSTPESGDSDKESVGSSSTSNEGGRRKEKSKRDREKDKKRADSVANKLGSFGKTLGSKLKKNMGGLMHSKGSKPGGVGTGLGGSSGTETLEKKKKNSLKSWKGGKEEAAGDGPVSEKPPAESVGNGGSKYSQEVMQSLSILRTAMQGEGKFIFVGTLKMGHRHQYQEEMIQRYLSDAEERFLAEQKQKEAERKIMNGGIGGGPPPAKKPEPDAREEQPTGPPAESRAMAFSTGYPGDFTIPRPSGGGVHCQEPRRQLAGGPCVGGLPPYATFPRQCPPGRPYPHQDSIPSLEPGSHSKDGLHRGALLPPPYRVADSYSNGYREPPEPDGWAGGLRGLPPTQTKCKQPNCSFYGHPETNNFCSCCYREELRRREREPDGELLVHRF
UniProt Q96FW1, sequence (Q96FW1 whole entry): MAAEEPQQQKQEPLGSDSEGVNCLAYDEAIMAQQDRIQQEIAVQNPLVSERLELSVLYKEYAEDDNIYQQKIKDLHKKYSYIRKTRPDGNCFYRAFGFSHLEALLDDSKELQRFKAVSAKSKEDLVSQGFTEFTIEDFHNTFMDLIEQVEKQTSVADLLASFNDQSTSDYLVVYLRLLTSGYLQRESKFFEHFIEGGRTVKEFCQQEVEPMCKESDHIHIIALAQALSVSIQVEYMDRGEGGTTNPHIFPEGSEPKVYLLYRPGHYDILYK
UniProt Q9UPU5, sequence (Q9UPU5 whole entry): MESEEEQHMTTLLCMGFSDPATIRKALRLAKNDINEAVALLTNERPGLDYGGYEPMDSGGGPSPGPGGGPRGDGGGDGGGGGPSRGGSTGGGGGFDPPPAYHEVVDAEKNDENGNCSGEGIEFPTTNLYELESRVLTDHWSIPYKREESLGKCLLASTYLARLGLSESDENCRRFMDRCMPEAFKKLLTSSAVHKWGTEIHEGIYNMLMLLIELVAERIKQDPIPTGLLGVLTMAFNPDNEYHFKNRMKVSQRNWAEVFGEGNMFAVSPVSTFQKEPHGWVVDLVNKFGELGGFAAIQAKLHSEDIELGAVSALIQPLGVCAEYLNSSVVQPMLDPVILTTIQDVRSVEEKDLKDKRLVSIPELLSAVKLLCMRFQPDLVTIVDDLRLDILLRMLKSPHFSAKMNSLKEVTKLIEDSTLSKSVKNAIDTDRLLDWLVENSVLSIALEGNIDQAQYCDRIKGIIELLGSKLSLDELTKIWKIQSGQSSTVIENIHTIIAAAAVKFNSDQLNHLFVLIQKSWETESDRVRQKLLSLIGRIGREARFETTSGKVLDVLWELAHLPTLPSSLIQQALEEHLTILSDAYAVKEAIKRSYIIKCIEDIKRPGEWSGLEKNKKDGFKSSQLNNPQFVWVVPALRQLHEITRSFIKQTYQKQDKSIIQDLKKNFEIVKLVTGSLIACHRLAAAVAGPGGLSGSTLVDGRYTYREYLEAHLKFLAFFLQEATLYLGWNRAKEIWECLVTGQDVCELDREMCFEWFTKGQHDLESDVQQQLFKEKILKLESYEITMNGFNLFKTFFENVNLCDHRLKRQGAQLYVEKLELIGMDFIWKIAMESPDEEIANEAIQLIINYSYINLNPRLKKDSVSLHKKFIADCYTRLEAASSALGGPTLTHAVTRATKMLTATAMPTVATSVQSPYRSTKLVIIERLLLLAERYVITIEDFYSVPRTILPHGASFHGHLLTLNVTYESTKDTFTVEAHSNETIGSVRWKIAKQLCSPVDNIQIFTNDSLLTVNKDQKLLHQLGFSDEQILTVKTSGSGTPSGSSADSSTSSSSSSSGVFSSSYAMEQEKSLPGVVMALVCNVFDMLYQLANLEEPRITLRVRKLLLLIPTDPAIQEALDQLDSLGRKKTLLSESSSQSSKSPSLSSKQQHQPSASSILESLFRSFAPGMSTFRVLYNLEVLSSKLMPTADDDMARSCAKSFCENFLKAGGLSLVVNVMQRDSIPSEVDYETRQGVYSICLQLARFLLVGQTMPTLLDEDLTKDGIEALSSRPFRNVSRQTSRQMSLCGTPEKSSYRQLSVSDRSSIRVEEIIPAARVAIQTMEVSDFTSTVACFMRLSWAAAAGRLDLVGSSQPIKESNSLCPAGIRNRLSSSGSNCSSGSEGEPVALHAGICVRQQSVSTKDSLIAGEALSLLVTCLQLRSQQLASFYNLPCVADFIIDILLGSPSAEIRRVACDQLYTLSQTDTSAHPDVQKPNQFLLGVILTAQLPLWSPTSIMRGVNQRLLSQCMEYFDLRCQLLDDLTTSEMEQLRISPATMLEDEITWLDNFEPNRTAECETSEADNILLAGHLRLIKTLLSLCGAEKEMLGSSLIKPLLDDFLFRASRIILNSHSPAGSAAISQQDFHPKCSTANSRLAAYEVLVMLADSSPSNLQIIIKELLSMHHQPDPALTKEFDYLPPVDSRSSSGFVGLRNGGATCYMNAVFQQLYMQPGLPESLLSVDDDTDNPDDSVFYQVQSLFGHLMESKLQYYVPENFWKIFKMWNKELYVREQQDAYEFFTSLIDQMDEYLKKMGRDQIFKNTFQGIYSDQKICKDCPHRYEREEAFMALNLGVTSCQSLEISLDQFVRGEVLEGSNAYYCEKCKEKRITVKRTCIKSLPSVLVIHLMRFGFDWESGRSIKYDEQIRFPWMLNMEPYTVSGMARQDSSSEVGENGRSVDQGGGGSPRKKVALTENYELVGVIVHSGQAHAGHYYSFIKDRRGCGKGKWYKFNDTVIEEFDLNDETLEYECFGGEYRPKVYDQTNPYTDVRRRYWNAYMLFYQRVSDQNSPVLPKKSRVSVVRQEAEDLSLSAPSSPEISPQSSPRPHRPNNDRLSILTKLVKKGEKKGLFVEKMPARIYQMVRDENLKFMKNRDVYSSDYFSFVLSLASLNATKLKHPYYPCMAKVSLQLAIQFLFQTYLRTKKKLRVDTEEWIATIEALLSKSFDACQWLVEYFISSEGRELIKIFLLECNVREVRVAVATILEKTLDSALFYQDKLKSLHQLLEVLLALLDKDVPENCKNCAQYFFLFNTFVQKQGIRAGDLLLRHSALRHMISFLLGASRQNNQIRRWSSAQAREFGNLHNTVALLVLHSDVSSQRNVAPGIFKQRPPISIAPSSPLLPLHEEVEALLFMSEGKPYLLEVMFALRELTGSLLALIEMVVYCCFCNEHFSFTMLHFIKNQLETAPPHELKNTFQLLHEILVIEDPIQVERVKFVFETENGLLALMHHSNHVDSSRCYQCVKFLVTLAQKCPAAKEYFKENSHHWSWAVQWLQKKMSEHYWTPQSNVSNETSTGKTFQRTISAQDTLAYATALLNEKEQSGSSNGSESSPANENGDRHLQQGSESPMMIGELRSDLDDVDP

Target | log2 ratio of Biotin-Ahx-Ub-VS probe labelling
USP39 (UniProt Q53GS9) | 0.0278
UniProt Q8TE49 | -0.249
COPS5 (UniProt Q92905) | 0.159
USP54 (UniProt Q70EL1) | -0.396
OTUD7B (UniProt Q6GQQ9) | -0.251
OTUB1 (UniProt Q96FW1) | -0.0612
USP24 (UniProt Q9UPU5) | -0.396
USP36 (UniProt Q9P275) | -0.0906
